Measured values published in PubChem BioAssay (EPA / NIEHS).
Records with an inconclusive call do not appear. The source made the active and inactive calls. How the source made its calls: active means hit-call score of the fitted dose curve at least 0.9, where 1 is the maximum; inconclusive means response in the unintended direction; inactive means score below 0.9.

What follows are molecules tested on glucuronosyltransferase (UGT1A1), UGT1A1 (gene 54658) (assay: CLD_UGT1A1_48hr: CellzDirect (CLD) Gene Expression Assay for glucuronosyltransferase (UGT1A1) at 48 hours (AID 2283709);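 further: actives increase expression relative to DMSO so potency refers to induction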).
Experimental: CLD_48hr is a cell-based, multiplexed-readout assay that uses hepatocyte, a human liver primary cell, with measurements taken at 48 hours after chemical dosing in a 96-well plate.CLD_UGT1A1_48hr is one of 16 assay component(s) measured or calculated from the CLD_48hr assay. It is designed to make measurements of mRNA induction, a form of inducible reporter, as detected with chemiluminescence signals by Quantitative Nuclease Protection Assay (qNPA) technology.Data from the assay component CLD_UGT1A1_48hr was analyzed at the endpoint, CLD_UGT1A1_48hr, in the positive analysis fitting direction relative to DMSO as the negative control and baseline of activity. Using a type of inducible reporter, gain-of-signal activity can be used to understand changes in the reporter gene as they relate to the gene UGT1A1. Furthermore, this assay endpoint can be referred to as a primary readout. To generalize the intended target to other relatable targets, this assay endpoint is annotated to the transferase intended target family, where subfamily is glucuronosyltransferase.
Human hepatocyte cultures were treated daily for two consecutive days with fresh dosing solutions containing appropriate concentrations of the 320 ToxCast chemicals (chemical identities were blinded to CellzDirect and other ToxCast collaborators), vehicle control (0.2% DMSO), and positive control inducers as summarized in Table 1. Due to the large number of treatment groups and chemicals examined, the ToxCast chemicals were divided into two groups (spanning two independent cultures of hepatocytes from separate donor preparations (Hu778: ToxCast plates 1 and 2; Hu776: ToxCast plates 3 and 4). Each preparation of human hepatocyte cultures was treated with respective vehicle control, medium only control, set of six positive controls/reference chemicals for the five hepatic receptor pathways, and a subset of eight of the ToxCast chemicals (indoxacarb, pyrithiobac-sodium, norflurazon, cyhalofop-butyl, methomyl, thiram, acetochlor, and propiconazole). These replicate data, coupled with internal replicates designed within the blinded ToxCast chemical library, provided additional data to evaluate interindividual differences between hepatocyte preparations and their potential impact on chemical profiles.Cell morphology and integrity were evaluated using phase-contrast microscopy as an indicator of hepatocyte cell health (Tyson & Green, 1987). Cultures for each treatment group (i.e., media, vehicle [0.2% DMSO], positive control inducers [multiple concentrations], and the ToxCast chemicals [multiple concentrations]) were observed and cell morphology was assessed relative to vehicle control cultures at each harvest time point (0, 6, 24, or 48 h). […] Images were evaluated at the conclusion of the study to assess changes in cell integrity and account for the effects of chemical exposure on uncharacteristic changes in concentration-dependent gene expression profiles. The results from these determinations of apparent cytotoxicity were annotated (yes/no) alongside the corresponding qNPA data for reference.At the conclusion of each treatment period, hepatocyte cultures (96-well) were washed with 1 volume of HBSS, lysed by addition of 25 ul ArrayPlate lysis buffer (HTG, Tucson, AZ), and 70 ul/well of Denaturation Oil, denatured by incubation at 95C for 10 min, and frozen at approximately -70C until analysis by nuclease protection assay (qNPA) (Roberts et al., 2007). For qNPA analysis, cell lysates were thawed at 50C for approximately 30 min, qNPA probes were added, and samples were incubated at 95C for 10 min to begin the detection process by denaturing the target RNA, dissociating the duplexes and secondary structure hybridization. At the conclusion of the hybridization period, S1 nuclease reagent was added to each sample to digest all nonprotected nucleotides at 50C for 60-90 min. […]
In the case of `CCSC(=O)N1CCCCCC1`, the outcome is reported as “inactive”.
`CCNP(=S)(OC)O/C(C)=C/C(=O)OC(C)C` (stereo not given) was tested, and the AC50 was 1.04 µM (active).
With `C=CCOC(=O)C(C)(C)OC(=O)c1cc(-n2c(=O)cc(C(F)(F)F)n(C)c2=O)ccc1Cl` the outcome was “inactive”.
For `COc1cc(OC)nc(NC(=O)NS(=O)(=O)c2ncccc2OCC(F)(F)F)n1`, the outcome was “inactive”.
`CC(C)N1C(=O)N(c2ccccc2)CSC1=NC(C)(C)C` was tested, and the outcome was “inactive”.
`OC(c1ccc(Cl)cc1)(c1ccc(Cl)cc1)C(Cl)(Cl)Cl` was tested, and the outcome was “inactive”.
In the case of `O=c1n(Cl)c(=O)n(Cl)c(=O)n1Cl`, the outcome is reported as “inactive”.
With `CCCN(CC)CC1COC2(CCC(C(C)(C)C)CC2)O1` (stereo not given) the outcome was “inactive”.
For `CCC(C)n1c(=O)[nH]c(C)c(Br)c1=O` (stereo not given), the outcome was “inactive”.
For `N#Cc1c[nH]cc1-c1cccc2c1OC(F)(F)O2`, the outcome was “inactive”.
For `CS(=O)(=O)c1ccc(C(=O)C2C(=O)CCCC2=O)c([N+](=O)[O-])c1`, the outcome was “inactive”.
With `CCCCC(C#N)(Cn1cncn1)c1ccc(Cl)cc1` (stereo not given) the outcome was “inactive”.
For `CC(C)=CC1C(C(=O)OCc2coc(Cc3ccccc3)c2)C1(C)C` (stereo not given), the outcome was “inactive”.
With `CC1(C)C(C=C(Cl)Cl)C1C(=O)OC(C#N)c1cccc(Oc2ccccc2)c1` (stereo not given) the AC50 was 6.03 µM (active).
With `COP(=S)(OC)Oc1ccc([N+](=O)[O-])c(C)c1` the AC50 was 5.37 µM (active).
With `COc1cc(Cl)c(OC)cc1Cl` the outcome was “inactive”.
`CCNC(=O)NC(=O)C(C#N)=NOC` was tested, and the outcome was “inactive”.
`CC(C)Nc1nc(Cl)nc(NC(C)C)n1` was tested, and the AC50 was 5.88 µM (active).
`CNC(=O)Oc1cccc2ccccc12` was tested, and the outcome was “inactive”.
For `COCc1cnc(C2=NC(C)(C(C)C)C(=O)N2)c(C(=O)O)c1` (stereo not given), the outcome was “inactive”.
With `COP(=S)(OC)SCn1nnc2ccccc2c1=O` the AC50 was 6.38 µM (active).
For `Cc1cc(C)nc(Nc2ccccc2)n1`, the outcome was “inactive”.
In the case of `CCOc1cc(C(C)(C)C)ccc1C1COC(c2c(F)cccc2F)=N1` (stereo not given), the outcome is reported as “inactive”.
For `O=P(O)(O)CCCl`, the outcome was “inactive”.
With `CCN(CC)C(=O)C(C)Oc1cccc2ccccc12` (stereo not given) the AC50 was 3.1 µM (active).
`COC(=O)c1c(C(F)F)nc(C(F)(F)F)c(C2=NCCS2)c1CC(C)C` was tested, and the outcome was “inactive”.
With `CC(C)N1C(=O)c2ccccc2NS1(=O)=O` the outcome was “inactive”.
With `CCOP(=O)(OCC)Oc1nc(Cl)c(Cl)cc1Cl` the outcome was “inactive”.
`CN=C=S` was tested, and the outcome was “inactive”.
In the case of `N#CN=C1SCCN1Cc1ccc(Cl)nc1`, the outcome is reported as “inactive”.
With `N#Cc1c(Cl)cccc1Cl` the outcome was “inactive”.
`CC(C)NC(=O)N1CC(=O)N(c2cc(Cl)cc(Cl)c2)C1=O` was tested, and the outcome was “inactive”.
With `C=C(C)CN(CC)c1c([N+](=O)[O-])cc(C(F)(F)F)cc1[N+](=O)[O-]` the outcome was “inactive”.
`COC(=O)N(C(=O)N1CO[C@@]2(C(=O)OC)Cc3cc(Cl)ccc3C2=N1)c1ccc(OC(F)(F)F)cc1` was tested, and the outcome was “inactive”.
In the case of `CO/N=C(/C1=NOCCO1)c1ccccc1Oc1ncnc(Oc2ccccc2Cl)c1F`, the outcome is reported as “inactive”.
`CCOP(=S)(OCC)Oc1nc(Cl)n(C(C)C)n1` was tested, and the AC50 was 1.9 µM (active).
With `CCCCC(O)(Cn1cncn1)c1ccc(Cl)cc1Cl` (stereo not given) the outcome was “inactive”.
With `CCN(CC)c1nc(C)cc(OP(=S)(OC)OC)n1` the outcome was “inactive”.
`CC1(C)C(C(=O)OC(C#N)c2cccc(Oc3ccccc3)c2)C1(C)C` (stereo not given) was tested, and the AC50 was 5.67 µM (active).
For `COP(=O)(OC)O/C(C)=C/C(=O)N(C)C`, the outcome was “inactive”.
